Results published in PubChem BioAssay (NCI).
This is part of a sample that, as a whole, favours compounds with a hit. Of some 83,000 tested, about 20% had one in any assay.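 Activity criterion: percent growth below 10, measured after cells in 96-well plates were exposed to a single compound concentration for 48 hours.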 A number with no mark means an inactive call. Calls of active or inactive are those of the source.

Experiments:
Assay in all cases: NCI-60 one-dose screen, 48 h (100 = growth as untreated, 0 = no growth, -100 = all killed)
Conditions in all cases: 10 µM unless noted
SK-MEL-2 melanoma = tested on: SK-MEL-2 melanoma
EKVX NSCLC = tested on: EKVX NSCLC
SN12C renal = tested on: SN12C renal
UO-31 renal = tested on: UO-31 renal
TK-10 renal = tested on: TK-10 renal
ACHN renal = tested on: ACHN renal
CAKI-1 renal = tested on: CAKI-1 renal
A498 renal = tested on: A498 renal
CCRF-CEM leukemia = tested on: CCRF-CEM leukemia
MOLT-4 leukemia = tested on: MOLT-4 leukemia
SR leukemia = tested on: SR leukemia
OVCAR-8 ovarian = tested on: OVCAR-8 ovarian
OVCAR-5 ovarian = tested on: OVCAR-5 ovarian
OVCAR-4 ovarian = tested on: OVCAR-4 ovarian
SK-OV-3 ovarian = tested on: SK-OV-3 ovarian
IGROV1 ovarian = tested on: IGROV1 ovarian
OVCAR-3 ovarian = tested on: OVCAR-3 ovarian
HS 578T breast = tested on: HS 578T breast
NCI/ADR-RES ovarian = tested on: NCI/ADR-RES ovarian

Row | SMILES | growth (SK-MEL-2 melanoma) | growth (EKVX NSCLC) | growth (SN12C renal) | growth (UO-31 renal) | growth (TK-10 renal) | growth (ACHN renal) | growth (CAKI-1 renal) | growth (A498 renal) | growth (CCRF-CEM leukemia) | growth (MOLT-4 leukemia) | growth (SR leukemia) | growth (OVCAR-8 ovarian) [%] | growth (OVCAR-5 ovarian) | growth (OVCAR-4 ovarian) [%] | growth (SK-OV-3 ovarian) | growth (IGROV1 ovarian) [%] | growth (OVCAR-3 ovarian) | growth (HS 578T breast) | growth (NCI/ADR-RES ovarian)
1 | CNCCCNc1nc2ccccc2c2c(=O)c3cc(OC)ccc3sc12 | 113% | 87.4% | 78.4% | 52.4% | 98.8% | 70.5% | 61.7% | 56.5% | 11.9% | 48.3% | -30.2% (active) | 72.7 | 92.2% | 61.2 | 84.9% | 68.1 | 75.7% | 75% | 80.6%
2 | N[C@@H](Cc1ccccc1)[C@@H](O)C(=O)NCc1ccc(F)cc1 | 117% | 103% | 93.4% | 90.8% | 105% | 108% | 91.3% | 96.2% | 111% | 109% | 95.1% | 104 | 98.7% | 103 | 120% | 107 | 117% | 104% | 110%
3 | COc1cccc(-c2nc(-c3ccc(NC(=O)c4ccccc4)cc3)[nH]c2-c2ccnc(Br)c2)c1 | 29.4% | 24.4% | 53.8% | 3.81% (active) | 59.5% | 24.8% | 20.4% | -28.3% (active) | 21.4% | 15.1% | -2.71% (active) | 34 | 47.9% | 38.4 | 6.72% (active) | 55.1 | 40% | -25.8% (active) | 35.5%
4 | CC(C)C(=O)Nc1ccc(-c2nc(-c3cccc(OCCN4CCOCC4)c3)c(-c3ccnc(Br)c3)[nH]2)cc1 | 36.2% | 77.2% | 70.5% | 12.4% | 85.3% | 58.7% | 44% | 54.7% | 29% | 10.6% | -3.9% (active) | 51.8 | 75.2% | 60 | 73.6% | 68.7 | 63.3% | -26% (active) | 91.7%
5 | NCCCNc1nc2ccc(Cl)cc2c2c(=O)c3cc(F)ccc3sc12 | 104% | 81.3% | 71% | 46.3% | 89% | 35.4% | 24.4% | 23.4% | 12.1% | 8.78% (active) | -27.4% (active) | 57.3 | 83.5% | 11.3 | 89.4% | 52.8 | 8.74% (active) | 65.9% | 65.9%
6 | COC1=C(C)C(=O)c2c(c(CCCl)c3n2CCC3O)C1=O (centres undefined) | -48.8% (active) | 13.6% | 6.15% (active) | -60.4% (active) | -35.2% (active) | -3.06% (active) | 10.9% | -79.9% (active) | 66.3% | 74.6% | 7.38% (active) | 12.1 | 10.4% | – | -9.52% (active) | – | 0.645% (active) | -6.16% (active) | 6.59% (active)
7 | CCCCC[C@H](O)C/C=C1/C(=O)C=C[C@@H]1C/C=C\CCCC(=O)OC | 89.2% | 103% | 11.5% | 81.5% | 82.3% | 75.9% | 60.5% | 97.5% | 2.62% (active) | 20.2% | 0.159% (active) | 13.8 | 129% | 83.9 | 118% | – | 11.6% | 88% | 18.7%
8 | O=C(O)c1cn(C2CC2)c2cc(N3CCN(C(=O)Nc4nc(-c5ccccc5)cs4)CC3)c(F)cc2c1=O | -10.8% (active) | 37.5% | 4.91% (active) | 5.5% (active) | 26.3% | 25.2% | 63.6% | -0.916% (active) | 23% | 22.9% | 4.63% (active) | 13.8 | 50.3% | 62.4 | 14.7% | – | 7.8% (active) | 40.6% | 76.7%
9 | Cc1ccc2c(n1)C(=O)C(Cl)=C(Nc1ccccc1C(C)C)C2=O | 64% | 95.8% | 23.7% | 57% | 165% | 49.2% | 35% | 99.7% | 35.7% | 31.9% | 33.4% | 67.5 | 85.9% | – | 79.7% | 63.9 | -3.79% (active) | 100% | 85.8%
10 | COc1cccc(Cc2cc(-c3ccccc3)nn(CC(=O)c3ccccc3)c2=O)c1 | 85.4% | 65.1% | 59.3% | 65.1% | 72.1% | 52% | 59.6% | 52.1% | 39.1% | 22.7% | 0.342% (active) | 58.7 | 96.4% | – | 89.6% | – | 64.9% | 66.9% | 57.2%
11 | CN(C)CCCNc1nc2ccccc2c2c(=O)c3cc(F)ccc3sc12 | 87.3% | 66.3% | 61.2% | 24.9% | 59.7% | 21.5% | 8.81% (active) | 26.6% | 10% (active) | -11.2% (active) | -37.9% (active) | 45.3 | 73.7% | – | 78.1% | 40.5 | 26% | 46.7% | 43%
12 | COc1ccc2c(c1)C(C)Cc1c(ncnc1-n1c(C)nc3ccccc31)N2C (centres undefined) | 33.9% | 43.4% | 35.8% | 37.3% | 57% | 51.4% | 25.2% | -9.67% (active) | 18.3% | 20.6% | 4.92% (active) | 38.8 | 78.3% | 58.6 | 31.5% | – | 5.47% (active) | 2.46% (active) | 5.75% (active)
13 | COC(=O)[C@H](C)NC(=O)NC(=O)NC(=O)CI | 87.7% | 107% | 47.1% | 78.3% | 70.6% | 76.7% | -61.3% (active) | 128% | -55.5% (active) | -31.7% (active) | -23% (active) | 97 | 108% | 64.7 | 107% | – | -19.2% (active) | 114% | 89.7%
14 | COC1=C(C)C(=O)c2c(c(CCCl)c3n2CCC3OC(C)=O)C1=O (centres undefined) | -45.6% (active) | 0.0316% (active) | 3.34% (active) | -60.9% (active) | -37.9% (active) | -3.88% (active) | 0.742% (active) | -87.8% (active) | 50.2% | 34.4% | 1.94% (active) | 10.2 | 4.93% (active) | 72 | -21.6% (active) | – | -23.3% (active) | -22.9% (active) | 8.95% (active)
15 | COc1ccc(C(=O)N=Nc2c(O)n(C)c3ccccc23)cc1 | 114% | 77% | 94.5% | 69.3% | 146% | 91.4% | 82.3% | 99.5% | 94.2% | 99.9% | 80.5% | 95.6 | 105% | – | 87.2% | 90.2 | 104% | 99.5% | 91.5%
16 | COc1ccc(-c2nc(NCCO)[nH]c(=O)c2C#N)cc1 | 98.6% | 110% | 95.9% | 90.5% | 99.7% | 96.5% | 101% | 113% | 102% | 98.8% | 94.3% | 107 | 92.8% | 107 | 97.7% | – | 111% | 106% | 98.1%
17 | COc1cc(/C=N/NC(=O)c2ccc(C)nc2)cc(OC)c1OC | 79.3% | 90.4% | 102% | 65.6% | 81.3% | 91.2% | 79.8% | 93.2% | 87% | 57.8% | 103% | – | 103% | 96.4 | 112% | 107 | 119% | 88.6% | 102%
